According to PubChem BioAssay AID1159580 (chemical genetic matrix, 2015):
“And” between values parts separate entries of the source, which are not always exact repeats. Equal entries are not always repeated. Hit rate of the full screen: of about 5,500 compounds, about 2,000 (36%) were called active. Roughly 18% stayed inconclusive and do not appear here. Rule as the data show it: active = normalized growth mostly below about 0.91 (no sharp cut-off); inconclusive = no clear call, values can overlap the other calls; inactive = mostly above about 0.92. The list shows a part of the results.

Experiment: chemical genetic growth profiling, strain panel (AID 1159580);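 also: tested at 20 µM; growth read once vehicle control cultures reached saturation at 30 °C; 1 = growth at the plate median or of vehicle wells; lower values mean less growth of the strain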
Conditions: S. cerevisiae deletion strains, growth OD

Measured: normalized growth

CCN(CC)C(=O)N1CCN(C)CC1
inactive: locus YAL021C, strain ccr4, stronger effect = lower value 0.984 | locus YAL026C, strain drs2, stronger effect = lower value 0.967 | locus YAL030W, strain snc1, stronger effect = lower value 0.967 | locus YBL061C, strain skt5, stronger effect = lower value 0.976 | locus YBR009C, strain hhf1, stronger effect = lower value 0.957 | locus YBR021W, strain FUR4, stronger effect = lower value 0.974 | locus YBR023C, strain chs3, stronger effect = lower value 0.981 | locus YBR171W, strain sec66, stronger effect = lower value 0.99 | locus YBR229C, strain ROT2, stronger effect = lower value 1.01 | locus YBR231C, strain swc5, stronger effect = lower value 0.97 | locus YBR279W, strain paf1, stronger effect = lower value 0.981 | locus YCL011C, strain gbp2, stronger effect = lower value 0.971 | locus YCL016C, strain dcc1, stronger effect = lower value 0.973 | locus YCL029C, strain bik1, stronger effect = lower value 0.999 | locus YCL069W, strain vba3, stronger effect = lower value 0.984 | locus YCR088W, strain abp1, stronger effect = lower value 0.994 | locus YDL005C, strain med2, stronger effect = lower value 0.963 | locus YDL035C, strain GPR1, stronger effect = lower value 1.04 | locus YDL040C, strain nat1, stronger effect = lower value 0.973 | locus YDL074C, strain BRE1, stronger effect = lower value 1.03 | locus YDL101C, strain DUN1, stronger effect = lower value 1.01 | locus YDL134C, strain PPH21, stronger effect = lower value 1.04 | locus YDL185W, strain tfp1, stronger effect = lower value 0.994 | locus YDL192W, strain arf1, stronger effect = lower value 1 | locus YDR001C, strain nth1, stronger effect = lower value 0.958 | locus YDR069C, strain doa4, stronger effect = lower value 0.976 | locus YDR101C, strain arx1, stronger effect = lower value 1 | locus YDR137W, strain rgp1, stronger effect = lower value 0.917 | locus YDR150W, strain NUM1, stronger effect = lower value 1.02 | locus YDR159W, strain sac3, stronger effect = lower value 0.964 | locus YDR162C, strain NBP2, stronger effect = lower value 1.02 | locus YDR195W, strain ref2 0.943 | locus YDR297W, strain sur2, stronger effect = lower value 0.979 | locus YDR318W, strain mcm21, stronger effect = lower value 1.01 | locus YDR334W, strain swr1, stronger effect = lower value 0.982 | locus YDR335W, strain msn5, stronger effect = lower value 0.95 | locus YDR388W, stronger effect = lower value 1 | locus YDR392W, strain spt3, stronger effect = lower value 0.956 | locus YDR502C, strain sam2, stronger effect = lower value 1 | locus YEL003W, strain gim4, stronger effect = lower value 0.965 | locus YEL037C, strain rad23, stronger effect = lower value 0.978 | locus YEL061C, strain CIN8 (second series), stronger effect = lower value 0.973 | locus YEL061C, strain CIN8, stronger effect = lower value 1.01 | locus YER015W, strain faa2, stronger effect = lower value 0.979 | locus YER016W, strain bim1, stronger effect = lower value 0.94 | locus YER110C, stronger effect = lower value 0.991 | locus YER111C, strain swi4, stronger effect = lower value 0.969 | locus YER155C, strain BEM2 (second series), stronger effect = lower value 0.984 | locus YER155C, strain BEM2, stronger effect = lower value 1.01 | locus YER167W, strain BCK2, stronger effect = lower value 1.01 | locus YFR010W, strain ubp6, stronger effect = lower value 0.959 | locus YGL078C, strain dbp3, stronger effect = lower value 0.997 | locus YGL086W, strain mad1, stronger effect = lower value 1.02 | locus YGL167C, strain pmr1, stronger effect = lower value 0.983 | locus YGL173C, strain kem1, stronger effect = lower value 0.986 | locus YGL227W, strain vid30, stronger effect = lower value 0.982 | locus YGL240W, strain doc1, stronger effect = lower value 0.956 | locus YGL248W, strain PDE1, stronger effect = lower value 1.01 | locus YGL253W, strain hxk2, stronger effect = lower value 0.948 | locus YGR078C, strain PAC10, stronger effect = lower value 1.02 | locus YGR135W, strain pre9, stronger effect = lower value 0.996 | locus YGR252W, strain gcn5, stronger effect = lower value 0.912 | locus YHR013C, strain ard1, stronger effect = lower value 0.942 | locus YHR027C, strain rpn1, stronger effect = lower value 0.971 | locus YHR030C, strain SLT2, stronger effect = lower value 1.02 | locus YHR079C, strain IRE1 (second series), stronger effect = lower value 0.993 | locus YHR079C, strain IRE1, stronger effect = lower value 1.02 | locus YHR094C, strain hxt1, stronger effect = lower value 1 | locus YHR129C, strain ARP1, stronger effect = lower value 1.01 | locus YHR142W, strain chs7, stronger effect = lower value 0.954 | locus YHR200W, strain rpn10, stronger effect = lower value 1 | locus YIL066C, strain RNR3, stronger effect = lower value 1.04 | locus YIL073C, strain SPO22, stronger effect = lower value 1.02 | locus YIL125W, strain kgd1, stronger effect = lower value 1 | locus YIR030C, strain dcg1, stronger effect = lower value 1.01 | locus YJL092W, strain hpr5, stronger effect = lower value 0.985 | locus YJL095W, strain BCK1 (second series), stronger effect = lower value 0.965 | locus YJL095W, strain BCK1, stronger effect = lower value 1 and 1.04 | locus YJL115W, strain asf1, stronger effect = lower value 0.946 | locus YJL129C, strain trk1, stronger effect = lower value 0.951 | locus YJL134W, strain LCB3, stronger effect = lower value 1.01 | locus YJL154C, strain vps35, stronger effect = lower value 0.983 | locus YJL164C, strain tpk1, stronger effect = lower value 0.959 | locus YJL166W, strain qcr8, stronger effect = lower value 0.999 | locus YJL168C, strain set2, stronger effect = lower value 0.992 | locus YJL187C, strain SWE1 (second series), stronger effect = lower value 1.01 | locus YJL187C, strain SWE1, stronger effect = lower value 0.973 | locus YJR043C, strain POL32, stronger effect = lower value 1.04 | locus YJR066W, strain TOR1, stronger effect = lower value 0.965
